Assay results published in PMC5540273 (PLoS ONE, 2017).
Values joined by “and” are separate entries in the source; they are usually repeats but may differ in a detail not shown here. Equal entries are not always repeated. Where two headings read alike, the source gives them in different places.

Experiments:
Details in all cases: concentration: 1 μM, replicates: in singlicate, n = 1
[1] = tested on: PKMYT1
[2] = tested on: PKN1
[3] = tested on: PKN2
[4] = tested on: PLK1
[5] = tested on: PLK2
[6] = tested on: PLK3
[7] = tested on: PLK4
[8] = tested on: PRKCD
[9] = tested on: PRKCE
[10] = tested on: PRKCH
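Further: KINOMEscan kinase panel screen.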

SMILES	%Inh [1]	%Inh [2]	%Inh [3]	%Inh [4]	%Inh [5]	%Inh [6]	%Inh [7]	%Inh [8]	%Inh [9]	%Inh [10]	%Inh ([1]; 1 µM)	%Inh ([2]; 1 µM)	%Inh ([3]; 1 µM)	%Inh ([4]; 1 µM)	%Inh ([5]; 1 µM)	%Inh ([7]; 1 µM)	%Inh ([8]; 1 µM)	%Inh ([9]; 1 µM)	%Inh ([10]; 1 µM)	%Inh ([6]; 1 µM)
Cn1cc(-c2ccc3c(c2)CCN3C(=O)Cc2ccccc2Cl)c2c(N)ncnc21 [GSK2608885]	18%	42%	31%	15%	51%	86%	55%	51%	7%	54%										
Fc1ccc(-c2ncn(CCCN3CCOCC3)c2-c2cccnc2)cc1 [SB-211743]	0%	0%	13%	0%	0%	15%	0%	6%	0%	0%										
COc1cc(Nc2nccc(N3CCC(NC(=O)c4cccc(NC(C)=O)c4)C3)n2)cc(OC)c1OC (stereo not drawn) [GSK1379754]	0%	0%	0%	0%	0%	3%	75%	8%	0%	2%										
Cl.Oc1cccc(Nc2ccnc3cc(-c4ccncc4)ccc23)c1 [GW494601]	63%	0%	0%	30%	0%	0%	25%	0%	7%	0%										
COC(=O)Nc1nc2cc(Oc3ccc(NC(=O)Nc4cc(F)ccc4F)cc3)ccc2[nH]1.Cl [GW701424]	0%	0%	0%	0%	0%	0%	0%	0%	12%	5%										
O=C(Nc1n[nH]c2cc(-c3cccc(F)c3)ccc12)C1CC1 [SB-735464]	1%	7%	17%	0%	37%	13%	4%	0%	34%	8%										
Cc1cccc(-c2nc(Nc3ccc4ncsc4c3)c3ccccc3n2)n1 [GW867588]	9%	14%	0%	12%	19%	16%	14%	7%	27%	0%										
Cc1nnc(-c2ccc3occ(-c4ccc(C(C)O)cc4)c3c2)o1 (stereo not drawn)	0%	0%	0%	2%	0%	0%	21%	11%	0%	0%										
CN(C1=C(c2ccccc2)C(=O)NC1=O)c1ccccc1 [SB-334860]	8%	20%	0%	3%	2%	0%	21%	0%	22%	6%										
Cc1ccc(C(=O)NCC(N)=O)cc1-n1c(C)cc(OCc2ccc(F)cc2F)c(Br)c1=O	22%	6%	0%	0%	0%	0%	0%	33%	2%	1%										
CC(C)(C)n1cnc2c(N)ncnc21 [SKF-97359]	0%	0%	0%	0%	0%	0%	0%	1%	0%	0%										
O=C1Cc2cc(Nc3nc(NCc4cccc(S(=O)(=O)C(F)(F)F)c4)ncc3C(F)(F)F)ccc2N1	17%	0%	0%	0%	5%	1%	4%	17%	23%	0%										
O=C(NOCC1CC1)c1ccc(F)c(F)c1Nc1ccc(I)cc1Cl	0%	0%	0%	0%	8%	0%	0%	3%	28%	0%										
C[C@@H](Oc1cc(-n2cnc3ccc(NC(=O)NC(C)(C)C)cc32)sc1C(N)=O)c1ccccc1Cl [GSK346294]	5%	0%	0%	99.9%	96%	87%	0%	5%	19%	21%										
O=C1NC(=O)C(N2CCc3ccccc32)=C1c1cccc(Cl)c1 [SB-408010]	20%	0%	3%	27%	0%	4%	25%	0%	19%	13%										
Cn1ccc2ncnc(Oc3ccc(NC(=O)Nc4ccncc4)c(Cl)c3)c21	2%	0%	0%	0%	8%	0%	0%	6%	0%	16%										
CC(C)(CN)c1nc(-c2ccc(Cl)c(O)c2)c(-c2ccncc2)[nH]1.O=C(O)C(F)(F)F [SB-477794]						0%					28% and 26%	23% and 0%	0% and 21%	4% and 1%	0% and 15%	5% and 0%	78% and 87%	96% and 96.3%	92.9% and 94.1%	

SMILES	%Inh [1]	%Inh [2]	%Inh [3]	%Inh [4]	%Inh [5]	%Inh [6]	%Inh [7]	%Inh [8]	%Inh [9]	%Inh [10]	%Inh ([1]; 1 µM)	%Inh ([2]; 1 µM)	%Inh ([3]; 1 µM)	%Inh ([4]; 1 µM)	%Inh ([5]; 1 µM)	%Inh ([7]; 1 µM)	%Inh ([8]; 1 µM)	%Inh ([9]; 1 µM)	%Inh ([10]; 1 µM)	%Inh ([6]; 1 µM)
CCn1cnc2c(N)ncnc21 [GW345098]	5%	20%	0%	0%	7%	18%	27%	0%	18%	9%										
Cl.Nc1ncnc2occ(-c3ccc(NC(=O)Nc4cc(C(F)(F)F)ccc4F)cc3)c12 [SB-707548]	0%	0%	0%	5%	98.8%	98%	35%	27%	10%	1%										
NS(=O)(=O)CCc1cccc(Nc2nccc(-c3c(-c4cccc(NC(=O)c5c(F)cccc5F)c4)nn4ccccc34)n2)c1 [GSK336735]	0%	0%	0%	0%	25%	48%	12%	40%	0%	32%										
CNc1ncnc2[nH]ncc12 [SKF-18355]	1%	0%	2%	31%	12%	23%	6%	0%	12%	0%										
Cc1cccc(-c2nc(-c3ccc(S(C)(=O)=O)cc3)sc2-c2ccncc2)c1	20%	17%	0%	0%	8%	6%	10%	24%	7%	10%										
COc1cc2c(cc1OC[C@@H](O)CO)ncc1c3ccc(C#N)cc3[nH]c21	0%	0%	33%	0%	0%	0%	9%	5%	62%	0%										
N#Cc1c(N2CCOCC2)sc(-c2ccn[nH]2)c1-c1ccc(Cl)cc1	10%	17%	0%	24%	20%	15%	19%	0%	0%	2%										
COCCNC(=O)c1ccc(-c2cc(C(=O)NC3CC3)cc(F)c2C)cc1 [GW868318]	10%	0%	20%	66%	46%	33%	34%	15%	36%	0%										
CCc1nc(-c2cccc(C)c2)c(-c2ccnc(NCc3ccccc3)c2)s1	5%	14%	0%	0%	7%	6%	0%	16%	0%	0%										
[2H]C([2H])(c1cccc(C(F)(F)F)c1C)n1ccn2c(=O)nc(N3CCOCC3)cc12 [GSK2336394]	0%	39%	0%	0%	0%	0%	0%	6%	2%	0%										
Fc1ccc(-c2nn3c(OCC(F)(F)F)cccc3c2-c2ccncc2)cc1 [GW514784]	0%	0%	0%	0%	0%	0%	0%	0%	14%	13%										
Cc1nnc(-c2ccc3ncc(-c4ccc(S(C)=O)cc4)n3c2)o1 (stereo not drawn)	3%	0%	0%	0%	11%	12%	0%	14%	0%	0%										
O=C(NCCNc1ccnc(Nc2ccc(F)cc2)n1)Nc1ccccc1F [GSK1379880]	9%	0%	0%	100%	0%	0%	0%	0%	0%	0%										
Cl.Cl.Cl.Fc1ccc(-c2ncn(C3CCNCC3)c2-c2ccnc(Nc3ccccc3)n2)cc1 [SB-238039]											0% and 1%	0% and 9%	0% and 24%	4% and 0%	6% and 0%	7% and 26%	66% and 28%	69% and 29%	58% and 19%	15% and 0%
CN1c2ccc(CNc3ccc(F)cc3)cc2-c2c(cnn2C)S1(=O)=O	0%	0%	0%	11%	15%	11%	0%	0%	5%	0%										
COc1ccc(Nc2nccc(N3CCC(NC(=O)Nc4cccc(C(C)=O)c4)C3)n2)cc1 (stereo not drawn) [GSK1379731]	0%	3%	0%	7%	0%	0%	0%	0%	0%	0%										
